Source: PubChem BioAssay (Tox21)
Where “and” joins values, the source holds several entries; their conditions need not be identical. Identical values can stand only once. Results filed as inconclusive are left out. Where a call stands in place of a potency, no number is given. Calls of active or inactive are those of the source. Unless noted, calls follow the shape of the full dose curve.

assay: qHTS assay for small molecules that induce genotoxicity in human embryonic kidney cells expressing luciferase-tagged ATAD5 (AID 651632; active = well fitted activation curve with a large enough effect in the repeat runs; also: nearly all actives have a fitted effect of over 15% in size); details: HEK293T ATAD5-luciferase induction, 16 h; series mostly up to 83.3 µM
In short: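 Genotoxicity read-out via ATAD5-luciferase: HEK293T cells, 16 hr compound incubation at 37C, Amplite detection.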

| SMILES | outcome |
| --- | --- |
| CC(C)c1ccc(S(=O)(=O)O)cc1 | inactive |
| O=C(O)CCCCCCCCCCC(=O)O | inactive |
| CCN(CC)CCCC(C)Nc1ccnc2cc(Cl)ccc12 (configuration not stated) | inactive |
| C#C[C@]1(O)CC[C@H]2[C@@H]3CCC4=CC(=O)CC[C@@H]4[C@H]3CC[C@@]21C | inactive |
| CC(=O)CC(=O)Nc1ccccc1 | inactive |
| O=C(Oc1ccccc1)c1ccccc1 | inactive |
| Cc1ccc2oc(=O)ccc2c1 | inactive |
| CC(c1cc2ccccc2s1)N(O)C(N)=O (configuration not stated) | inactive |
| CCCCC(CC)COC(=O)C(C#N)=C(c1ccccc1)c1ccccc1 (configuration not stated) | inactive |
| CCN(CC)c1ccc(C(=O)c2ccccc2C(=O)O)c(O)c1 | inactive |
| OCc1cccnc1 | inactive |
| CCc1ccc(CCOc2ccc(CC3SC(=O)NC3=O)cc2)nc1 (configuration not stated) | inactive |
| CC1=CCC2CC1C2(C)C (configuration not stated) | inactive |
| COS(C)(=O)=O | inactive |

assay: qHTS assay for small molecule agonists of the p53 signaling pathway - cell viability (AID 651633); details: p53RE-bla HCT-116 viability, ATP luminescence, 16 h; series mostly up to 83.3 µM; also: nearly all actives have a fitted effect of over 30% in size; also: potency is read from the fitted curve at half-maximal effect
In short: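 p53RE-bla cells were treated with compound for 16 hours at 37 C. Cytotoxicity was then measured as CellTiter-Glo luminescence after 30 min at room temperature.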

| SMILES | Potency |
| --- | --- |
| O=C(O)c1cc(C(=O)O)cc(S(=O)(=O)O)c1 | inactive |
| CC1CCC(C(C)C)C(O)C1 (configuration not stated) | inactive |
| CCCCCCCCC/C=C/CC1CC(=O)OC1=O (configuration not stated) | inactive |
| CCCCCC1=CCCC1=O | inactive |
| O=C(O)c1ccccc1C(c1ccc(O)cc1)c1ccc(O)cc1 | inactive |
| CCCCC(CC)COC(=O)CCCCC(=O)OCC(CC)CCCC (configuration not stated) | inactive |
| COCCCOc1ccnc(CS(=O)c2nc3ccccc3[nH]2)c1C (configuration not stated) | inactive |
| CCCCCC/C(C=O)=C\c1ccccc1 | inactive |
| O=C(O)CCCC[C@@H]1SC[C@@H]2NC(=O)N[C@@H]21 | inactive |
| C=C(C)C(=O)Nc1ccc(Cl)c(Cl)c1 | inactive |
| Cc1cccnc1 | inactive |
| CC[C@H](C)C(=O)O[C@H]1C[C@@H](C)C=C2C=C[C@H](C)[C@H](CC[C@@H]3C[C@@H](O)CC(=O)O3)[C@H]21 | 29.8 µM (active) and 69.6 µM (active) |
| NNc1nncc2ccccc12 | inactive |
| O=[N+]([O-])c1ccc(/C=C/c2ccc([N+](=O)[O-])cc2S(=O)(=O)O)c(S(=O)(=O)O)c1 | inactive |
| CCCSc1ccc2nc(NC(=O)OC)[nH]c2c1 | inactive |
| CC(=O)Nc1ccccc1 | inactive |
| Cc1occc(=O)c1O | inactive |

| SMILES | Potency |
| --- | --- |
| CC1=CC(=O)NS(=O)(=O)O1 | inactive |
| OCC(CO)(CBr)CBr | inactive |
| CCCCCCCCCCCCOCCO | inactive |
| COc1ccc(NC(C)=O)cc1N | inactive |
| CCCCCOC(C)=O | inactive |
| CC(C)c1ccc(S(=O)(=O)O)cc1 | inactive |
| O=C(O)CCCCCCCCCCC(=O)O | inactive |
| CC(=O)CC(=O)Nc1ccccc1 | inactive |
| O=C(Oc1ccccc1)c1ccccc1 | inactive |
| Cc1ccc2oc(=O)ccc2c1 | inactive |
| CCCCC(CC)COC(=O)C(C#N)=C(c1ccccc1)c1ccccc1 (configuration not stated) | inactive |
| CCN(CC)c1ccc(C(=O)c2ccccc2C(=O)O)c(O)c1 | inactive |
| CCc1ccc(CCOc2ccc(CC3SC(=O)NC3=O)cc2)nc1 (configuration not stated) | inactive |
| COc1ccc2cc([C@H](C)C(=O)O)ccc2c1 | inactive |
| CC1=CCC2CC1C2(C)C (configuration not stated) | inactive |
| COS(C)(=O)=O | inactive |

assay: qHTS assay for small molecules that induce genotoxicity in human embryonic kidney cells expressing luciferase-tagged ATAD5 - cell viability (AID 651634); details: HEK293T ATAD5-luc cells viability, CellTiter-Fluor, 15.5 h; series mostly up to 83.3 µM; also: nearly all actives have a fitted effect of over 25% in size
In short: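 Live-cell protease activity (CellTiter-Fluor, fluorescence) indicates viability. HEK293T cells with luciferase-tagged ATAD5; 15.5 hr compound treatment at 37C.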

| SMILES | Potency | activity, negative = cytotoxicity |
| --- | --- | --- |
| O=C(O)c1cc(C(=O)O)cc(S(=O)(=O)O)c1 | inactive | – |
| CC1CCC(C(C)C)C(O)C1 (configuration not stated) | inactive | – |
| CCCCCCCCC/C=C/CC1CC(=O)OC1=O (configuration not stated) | inactive | – |
| CCCCCC1=CCCC1=O | inactive | – |
| O=C(O)c1ccccc1C(c1ccc(O)cc1)c1ccc(O)cc1 | inactive | – |
| CCCCCC/C(C=O)=C\c1ccccc1 | inactive | – |
| O=C(O)CCCC[C@@H]1SC[C@@H]2NC(=O)N[C@@H]21 | inactive | – |
| C=C(C)C(=O)Nc1ccc(Cl)c(Cl)c1 | inactive | – |
| Cc1cccnc1 | inactive | – |
| CC[C@H](C)C(=O)O[C@H]1C[C@@H](C)C=C2C=C[C@H](C)[C@H](CC[C@@H]3C[C@@H](O)CC(=O)O3)[C@H]21 | inactive | – |
| O=[N+]([O-])c1ccc(/C=C/c2ccc([N+](=O)[O-])cc2S(=O)(=O)O)c(S(=O)(=O)O)c1 | inactive | – |
| CC(=O)Nc1ccccc1 | inactive | – |
| Cc1occc(=O)c1O | inactive | – |
| CC1=CC(=O)NS(=O)(=O)O1 | inactive | – |
| OCC(CO)(CBr)CBr | inactive | – |
| CCCCCCCCCCCCOCCO | inactive | – |
| O=C(O)[C@H](O)[C@@H](O)[C@H](O)[C@H](O)CO | inactive | – |
| COc1ccc(NC(C)=O)cc1N | inactive | – |

| SMILES | Potency | activity, negative = cytotoxicity |
| --- | --- | --- |
| CCCCCOC(C)=O | inactive | – |
| OC[C@H]1O[C@@](CO)(O[C@H]2O[C@H](CO)[C@@H](O)[C@H](O)[C@H]2O)[C@@H](O)[C@@H]1O | inactive | – |
| CC(C)c1ccc(S(=O)(=O)O)cc1 | inactive | – |
| O=C(O)CCCCCCCCCCC(=O)O | inactive | – |
| CCN(CC)CCCC(C)Nc1ccnc2cc(Cl)ccc12 (configuration not stated) | – | -6.84% [at 8.08 µM] (inactive) |
| C#C[C@]1(O)CC[C@H]2[C@@H]3CCC4=CC(=O)CC[C@@H]4[C@H]3CC[C@@]21C | inactive | – |
| CC(=O)CC(=O)Nc1ccccc1 | inactive | – |
| O=C(Oc1ccccc1)c1ccccc1 | inactive | – |
| Cc1ccc2oc(=O)ccc2c1 | inactive | – |
| CC(c1cc2ccccc2s1)N(O)C(N)=O (configuration not stated) | inactive | – |
| CCCCC(CC)COC(=O)C(C#N)=C(c1ccccc1)c1ccccc1 (configuration not stated) | inactive | – |
| CCN(CC)c1ccc(C(=O)c2ccccc2C(=O)O)c(O)c1 | inactive | – |
| OCc1cccnc1 | inactive | – |
| CCc1ccc(CCOc2ccc(CC3SC(=O)NC3=O)cc2)nc1 (configuration not stated) | inactive | – |
| COc1ccc2cc([C@H](C)C(=O)O)ccc2c1 | inactive | – |
| CC1=CCC2CC1C2(C)C (configuration not stated) | inactive | – |
| COS(C)(=O)=O | inactive | – |
